CHX counter – counter-screen hit for Shiga toxin inhibitors, cycloheximide. cell reporter, cycloheximide protein synthesis inhibition counterscreen. max response, %. 300,000 tested, 12% active. AID 2314; in the data active = max response mostly above about 13%, no sharp cut-off; inactive = mostly below about 14%; also: read at 38.3 µM for the half of the compounds with a filed dose
Pf growth 96h – P. falciparum growth inhibition at 96 hour, primary screen for plastid delayed-death inhibitors; 320,000 tested, 6.9% active; AID 504834; P. falciparum luciferase reporter growth, 96 h; Potency, µM (titrated, usually from 28.7 µM), usual class: inhibitors
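Infected RBCs, 2% Hct / 0.05% parasitemia final; luciferase-reporter P. falciparum; cpd 96 h, 37 C, 5% CO2; luciferase detection reagent; luminescence.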
LmPK inhibitor – inhibitors of Leishmania mexicana pyruvate kinase; Q27686; purified LmPK, Kinase-Glo ATP luminescence, 1 h; Potency, µM (top dose mostly 57.5 µM), actives largely listed as inhibitors; 290,000 tested, 0.37% active; AID 1721
Target sequence (Q27686 whole entry, looked up): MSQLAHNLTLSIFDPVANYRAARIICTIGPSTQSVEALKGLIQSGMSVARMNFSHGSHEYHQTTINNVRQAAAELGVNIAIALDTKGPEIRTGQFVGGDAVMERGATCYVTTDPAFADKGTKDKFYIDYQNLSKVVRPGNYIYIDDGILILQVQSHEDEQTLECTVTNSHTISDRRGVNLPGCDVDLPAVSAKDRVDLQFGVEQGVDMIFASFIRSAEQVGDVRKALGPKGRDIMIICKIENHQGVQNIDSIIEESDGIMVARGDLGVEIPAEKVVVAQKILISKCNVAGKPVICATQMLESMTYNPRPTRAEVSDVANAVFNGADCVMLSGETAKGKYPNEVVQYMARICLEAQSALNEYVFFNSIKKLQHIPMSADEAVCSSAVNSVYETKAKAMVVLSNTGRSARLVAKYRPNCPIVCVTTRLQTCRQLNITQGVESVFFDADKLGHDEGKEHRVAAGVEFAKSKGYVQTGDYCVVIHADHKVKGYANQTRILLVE
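Purified LmPK (0.1 nM) converted ADP (0.1 mM) to ATP with PEP (0.5 mM) in imidazole buffer pH 7.2 with KCl and MgCl2, 1 h at room temperature. ATP was read by Kinase-Glo luminescence; data normalized to uninhibited and no-enzyme controls.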
Pf growth 48h – P. falciparum growth inhibition at 48 hours (one generation). Potency, µM (series often up to 28.7 µM), most hits filed as inhibitors. AID 504832. P. falciparum luciferase growth in erythrocytes, 48 h. 310,000 tested, 5.9% active
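Luciferase-expressing parasites in RBCs, 2% Hct / 0.1% parasitemia final; RPMI 1640 + 0.5% Albumax; 37 C, 5% CO2, one generation; luminescence read-out, lower signal = inhibition.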
Shiga toxin inh – Shiga toxin inhibition | 290,000 tested, 9.2% active | Vero cells, Shiga toxin protein synthesis inhibition reporter | inhibition, % at 38.7 µM; in the data active = inhibition mostly above about 28%, no sharp cut-off; inactive = mostly below about 43%
Large screens that a line does not name were inactive. Only some compounds are listed: those with a hit (about 22% of all), similar ones and a draw of the others. Unless noted, calls follow the shape of the dose curve; as a rule, active = well fitted inhibition curve with a large enough effect; inconclusive = small, poorly fitted or top-dose-only effect, or another doubt; inactive = no such curve, though single readings can be large or run the other way.

CCOCCCNC(=O)c1ccc2c(c1)ncn2-c1cccc(C)c1	none
CC[C@H](C)[C@@H](CNC)NC[C@@H](Cc1ccc(O)cc1)NCC(C)(C)C	Pf growth 96h 13.1µM, Pf growth 48h inconclusive
Cc1ccc(NC(=O)COC(=O)/C=C/c2c(C)nn(-c3ccc(F)cc3)c2Cl)cc1F	none
Cc1cc(C)n(C(=O)CN(C)S(=O)(=O)c2ccc([N+](=O)[O-])cc2)n1	none
O=S(=O)(c1ccc(-c2nc3ccccc3s2)cc1)N1CCCC1	CHX counter 24 (no result: Pf growth 48h)
O=C(CSc1nccn1Cc1ccccc1)Nc1ccccc1	CHX counter 18, Shiga toxin inh 33
CC[C@H](C)NC(=O)c1ccc(Cn2c(=S)[nH]c3c([nH]c4ccc(OC)cc43)c2=O)cc1	none
O=C(c1cc(-c2ccc(Br)cc2)nc2ccccc12)N1CCC1	Pf growth 96h 4.15µM, Pf growth 48h 3.29µM (no result: CHX counter, LmPK inhibitor, Shiga toxin inh)
CCCN(CC(=O)Nc1ccccc1C)C(=O)/C=C/c1ccc(S(=O)(=O)N2CCCCCC2)cc1	Pf growth 96h inconclusive, Pf growth 48h 13µM (no result: CHX counter, LmPK inhibitor, Shiga toxin inh)
COc1ccc(-c2nnc(SC(C(=O)c3c[nH]c4ccccc34)c3ccccc3)n2N)cc1OC (stereo not drawn)	Pf growth 96h inconclusive, Pf growth 48h 8.28µM
CC(C)c1ccc(C(=O)NN2C(=O)C3CCCCC3C2=O)cc1 (stereo not drawn)	CHX counter 50, Shiga toxin inh 96
CCN(CC(=O)Nc1c(F)cccc1F)C(=O)C1CC(=O)N(CCc2ccc(OC)c(OC)c2)C1 (stereo not drawn)	none (no result: CHX counter, LmPK inhibitor, Shiga toxin inh)
COc1ccc(-c2nc(CCNC(=O)c3cccs3)cs2)cc1	Pf growth 96h inconclusive
COc1ccc2c(c1OC)C(=O)N1c3ccccc3SC21 (stereo not drawn)	CHX counter 35.3, Shiga toxin inh 54.2
O=C(CSc1nnc(-c2ccccn2)o1)Nc1ccc(F)cc1	Shiga toxin inh 24.5
Cc1cc(C)cc(-n2ncc3c2CCCC3NC(=O)c2csnn2)c1 (stereo not drawn)	Pf growth 96h inconclusive, Pf growth 48h inconclusive, Shiga toxin inh 21.6
COc1ccc(/C=C2\SC(=S)N(CCCC(=O)Nc3ccc(C(=O)O)cc3)C2=O)cc1OC	Pf growth 96h inconclusive, Pf growth 48h 11.7µM
Cc1cccc(N2CCN(C(=O)C3CCN(c4ncnc5c4nc4n5CCCCC4)CC3)CC2C)c1 (stereo not drawn)	Pf growth 96h 12µM
CCN1CCN(Cc2cc(=O)oc3ccc(Cl)cc23)CC1	none
CCOC(=O)c1sc(=S)n(C)c1NC(=O)c1ccccc1	none
COc1ccc(NC(=O)CN(C)CC(=O)NCC(=O)Nc2ccc(F)cc2)cc1	none (no result: CHX counter, LmPK inhibitor, Shiga toxin inh)
Cc1cc(C)nc(SCC(=O)Nc2ncc3c(n2)CC(C)(C)CC3=O)n1	Pf growth 96h inconclusive
O=Nc1c2cc(-c3ccccc3)[nH]nc-2c2ccccc12	CHX counter 37, LmPK inhibitor inconclusive, Shiga toxin inh 101
CCOC(=O)c1c(Cc2ccccc2)c[nH]c1C	CHX counter 31, Shiga toxin inh 61
COc1cc(/C=N/Nc2nc(=O)[nH]nc2C)ccc1O	CHX counter 37, Pf growth 96h inconclusive, Pf growth 48h inconclusive, Shiga toxin inh 70
O=C(O)CCCCCNC(=O)OCC1c2ccccc2-c2ccccc21	Pf growth 96h inconclusive
O=C(c1cc(-c2cccc(Br)c2)nc2ccccc12)N1CCCC1	Pf growth 48h inconclusive
CCOC(=O)Cn1nc(-c2ccccc2)nc1-c1ccccc1	CHX counter 26 (no result: Pf growth 96h)
O=C(Nc1ccccc1Cl)Oc1ccc(-c2ccccc2)cc1	CHX counter 18
COc1cc(NC(=O)C2CCCN(S(=O)(=O)c3cnc[nH]3)C2)cc(OC)c1 (stereo not drawn)	none (no result: Pf growth 48h)
COc1ccc(C(CNC(=O)c2cc3ccccc3cc2OC)N2CCCC2)cc1 (stereo not drawn)	Pf growth 96h 4.1µM (no result: Pf growth 48h)
CN(CC(=O)Nc1ccccc1Br)C(=O)CNC(=O)Cc1cccc2ccccc12	none
CCn1cc(CCC(=O)NCc2cccc(OC)c2OC)c2ccccc21	none
O=S(=O)(Cc1ccccc1)Cc1cnc(Cl)s1	none
CCOC(=O)c1[nH]c(C)c(C(=O)/C=C/c2ccc(C(=O)O)cc2)c1C	Pf growth 96h inconclusive, Pf growth 48h 12µM
CN(C(=O)C1CCCN(c2ncnc3c2nc2n3CCCCC2)C1)c1cccc(Cl)c1 (stereo not drawn)	Pf growth 48h 2.9µM

Source: PubChem BioAssay (National Center for Advancing Translational Sciences (NCATS))
